Bioassay records: PubChem BioAssay, The Scripps Research Institute Molecular Screening Center
Rows were chosen to be rich in hits. Some 3.5% of all compounds tested hit in one or more screens of this group.
GPR151 activ: activates the human receptor GPR151; Q8TDV0; PathHunter beta-arrestin GPR151 cells, luminescence; activation, % at 11.2 µM; 650,000 compounds, 1% hits; in the data active means activation above about 4.9%
FBW7 activator: activators of human E3 ligase FBW7 | 650,000 compounds, 0.13% hits | AlphaScreen FBW7–phospho-cyclin E peptide binding, activator screen | normalized activity (activation), % at 26.1 µM; in the data active means normalized activity above about 1.9%;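 further: purified mutant Fbw7 with reduced substrate affinity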
MITF inh: blocks human microphthalmia-associated transcription factor. O75030. AlphaScreen MITF homodimerization, bead proximity signal. inhibition, % at 2.6 µM. 650,000 compounds, 0.91% hits; in the data active means inhibition above about 50%
Target sequence (O75030 whole entry, looked up): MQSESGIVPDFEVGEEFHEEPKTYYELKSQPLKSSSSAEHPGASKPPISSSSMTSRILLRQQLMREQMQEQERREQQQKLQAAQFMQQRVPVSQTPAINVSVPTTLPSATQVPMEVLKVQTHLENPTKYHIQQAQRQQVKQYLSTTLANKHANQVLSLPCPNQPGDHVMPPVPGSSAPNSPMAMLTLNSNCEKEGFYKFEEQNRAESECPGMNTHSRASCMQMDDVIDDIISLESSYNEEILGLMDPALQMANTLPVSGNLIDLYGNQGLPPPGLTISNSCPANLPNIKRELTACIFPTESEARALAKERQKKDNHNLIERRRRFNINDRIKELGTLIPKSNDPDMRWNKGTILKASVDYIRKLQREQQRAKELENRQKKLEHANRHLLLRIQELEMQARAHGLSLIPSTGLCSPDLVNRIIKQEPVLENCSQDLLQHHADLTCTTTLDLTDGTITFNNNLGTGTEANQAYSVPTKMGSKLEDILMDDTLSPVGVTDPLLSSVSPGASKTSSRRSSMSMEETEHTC
TEAD-YAP inh: TEAD-YAP interaction inhibition. HEK-TIYL cells, TEAD-Gal4/YAP UAS-luciferase luminescence. inhibition, % at 9.12 µM. 640,000 compounds, 1.4% hits; in the data active means inhibition above about 32%
Numbers stand for hits; - = inactive.

SMILES | GPR151 activ | FBW7 activator | MITF inh | TEAD-YAP inh
COc1ccccc1CNS(=O)(=O)c1ccc(Oc2ccc(S(=O)(=O)NCc3ccccc3OC)cc2)cc1 | - | - | - | 43
CCCc1nc(SCC(=O)Nc2c(C)cc(C)cc2C)c2c(=O)n(C)c(=O)n(C)c2n1 | - | - | - | -
CC(C)CNC(=O)COC(=O)c1ccc(O)cc1 | - | - | - | -
CC(C)c1ccc2oc(-c3ccc(NC(=O)COc4ccccc4)cc3)nc2c1 | - | - | - | 68.7
Oc1ccc(O)c(Cc2nc3ccccc3s2)c1 | - | - | - | 52.9
CCN1C(=O)/C(=C/c2cccc([N+](=O)[O-])c2O)SC1=S | - | - | - | -
CCOC(=O)CNc1c(-c2ccc(O)cc2)nc2cnccn12 | - | - | - | -
CN(C(=O)NC(=O)Nc1ccc(Cl)cc1Cl)S(C)(=O)=O | - | - | - | -
CCOC(=O)c1c(NC(=O)CSc2nnc(-c3ccco3)o2)sc(C(C)=O)c1C | - | - | - | -
COc1ccc(/C=C2/C(=O)NC(=O)N(c3ccc(C)cc3)C2=O)c(OC)c1 | - | - | - | -
Oc1c(C(Nc2ccccn2)c2ccc(OC3CCCC3)cc2)ccc2cccnc12 (stereo not given) | - | - | - | -
O=[N+]([O-])c1cccc(N/N=C/c2ccc([N+](=O)[O-])s2)c1 | - | - | - | 39
CCOC(=O)C1=C(C)NC(=O)NC1c1cc(Br)c(OCc2ccccc2)c(OC)c1 (stereo not given) | - | - | - | -
CCOc1ccc(C(=O)n2nc(N)c3cc4cc(OC)ccc4nc32)cc1 | - | - | - | 38.2
COC(=O)c1ccc(NC(=O)c2ccc(OC)c([N+](=O)[O-])c2)cc1 | - | 3.7 | - | -
COc1ccc(C2=Nc3ccccc3N=C(c3cc(OC)ccc3O)C2)cc1 | - | - | - | -
O=C1NC(=O)/C(=C/c2ccc(-c3ccc(O)c(C(=O)O)c3)o2)S1 | - | - | 85.8 | -
COc1ccc(-n2nc(C(=O)NCC(=O)Nc3cc(OC)c(OC)c(OC)c3)c3ccccc3c2=O)cc1OC | - | - | - | 49.0
CC[n+]1ccc2cc(C)ccc2c1S(=O)(=O)O | - | - | - | -
CC[n+]1ccc(/C=C2\C=CC=CN2C)cc1 | - | - | - | -
COc1cc(NC(=O)c2cccc(-n3cc(Nc4nnnn4-c4ccccc4)cn3)c2)ccc1N1CCOCC1 | - | - | - | 32
CC(C)C(=O)NCCc1nc2ccccc2n1Cc1ccccc1 | - | - | - | -
COc1ccc(O)c(C2=Nc3ccccc3N=C(c3ccccc3)C2)c1 | - | 2.1 | - | -
COc1cc(C2C=C(c3ccc4c(c3)OCO4)Nc3ncnn32)cc(OC)c1OC (stereo not given) | - | - | - | 64
CCOC(=O)C1CCN(Cc2c(Cl)cccc2Cl)CC1 | - | - | - | -
SMILES | GPR151 activ | FBW7 activator | MITF inh | TEAD-YAP inh
N#Cc1ccc(NN2C(=O)c3ccccc3C2=O)c([N+](=O)[O-])c1 | - | - | - | -
CCc1ccc2oc(-c3ccc(C)c(N)c3)nc2c1 | - | - | - | 43
COc1cccc(NC(=O)CNC(=O)c2nn(-c3ccc(OC)c(OC)c3)c(=O)c3ccccc23)c1 | - | - | - | 34.3
O=C1Cc2ccccc2C2(CCN(Cc3ccc(C(=O)c4ccccc4)cc3)CC2)N1 | - | - | - | 36
Fc1ccccc1CN1CCN(C2CCN(Cc3ccccc3)CC2)CC1 | - | - | - | -
CC(C)C[C@H]1C(=O)N2CCN(C(=O)c3cccs3)C[C@@H]2C(=O)N1C | - | - | - | -
CCCNC(=O)CCS(=O)(=O)c1nc(-c2ccc(OC)cc2)cc(C(F)(F)F)n1 | - | 2.1 | - | -
O=C(c1cc(S(=O)(=O)N2CCOCC2)ccc1Sc1ccc(Br)cc1)N1CCCCC1 | - | - | - | -
CCCCOC(=O)Nc1ccccc1C(=O)O | - | - | - | -
CCOc1ccc(CN2CCN(c3ccccn3)CC2)cc1 | - | - | - | -
Cc1ncn(-c2ccc(Nc3nccc(-c4cc(F)cc(-c5cn[nH]c5C)c4)n3)cc2)n1 | - | - | - | 37
c1ccc(CNc2ccnc(Nc3ccc(N4CCOCC4)cc3)c2)cc1 | - | - | - | 34
COc1cc(C(=O)N2c3ccccc3-c3c(ssc3=S)C2(C)C)cc(OC)c1OC | - | - | - | 61
CC(=O)c1ccc(N2C(=O)CC(Sc3ccccc3C(=O)O)C2=O)cc1 (stereo not given) | - | - | - | -
COCCn1c(C)cc(/C=C2/C(=O)NC(=S)N(Cc3ccco3)C2=O)c1C | - | - | 65 | -
COc1ccc(/C=N/NC(=O)c2ccccc2O)cc1Cn1cc([N+](=O)[O-])cn1 | - | - | - | -
CC1CN2c3ccccc3C(C)(C)C2(/C=C/c2ccc(N(C)C)cc2)NC1=O (stereo not given) | - | - | - | 38.9
COc1ccc2c(c1OC)C(=O)OC2c1cc([N+](=O)[O-])ccc1O (stereo not given) | - | - | - | -
COc1ccc2ccccc2c1/C=C/[N+](=O)[O-] | - | - | - | 49
COc1ccc(OCC(=O)Nc2ccc(-c3nc4cc(C(C)C)ccc4o3)cc2)cc1 | - | - | - | 47.9
Nc1cccc(-c2nc(Nc3ccc(Oc4ccccc4)cc3)c3ncn(-c4ccccc4)c3n2)c1 | - | - | - | -
Cc1nc2ccc(NS(=O)(=O)c3ccc(C(C)C)cc3)cc2s1 | - | - | - | 32
O=S(=O)(c1cccc(S(=O)(=O)N2CCc3ccccc32)c1)N1CCCC1 | - | - | - | 43
COc1ccccc1/C=C/c1nn2c(COc3ccccc3)nnc2s1 | - | - | - | -
O=C(Nc1ccc(C(=O)c2ccc(Cl)cc2)c(Cl)c1)c1cc(Cl)ccc1O | - | - | - | 39.8
SMILES | GPR151 activ | FBW7 activator | MITF inh | TEAD-YAP inh
CCN1C(=O)NC(=O)/C(=C\c2cc(C)n(-c3ccc(O)cc3)c2C)C1=O | - | - | - | -
Cc1ccc(-c2nnc3n2N=C(c2ccc(O)c(O)c2)CS3)cc1 | - | - | - | 59
CC(NC(=O)c1ccc(Cn2c(=S)[nH]c3ccsc3c2=O)cc1)c1ccccc1 (stereo not given) | - | - | - | -
O=C(c1ccc(Cl)cc1)c1cc(NC(=O)c2cc(Cl)cc(Br)c2O)ccc1Cl | - | - | - | -
Cc1cc(O)c(NC(=O)c2cc([N+](=O)[O-])ccc2Cl)cc1C | - | - | - | 43
CCN(CC)C(=O)C1CCCN(c2nc(NCCCN3CCCC3=O)c3ncn(-c4ccsc4)c3n2)C1 (stereo not given) | - | - | - | 35
O=C1C=C(Nc2cccc(C(=O)O)c2)c2ccccc2C1=O | - | - | - | -
Cc1ccnc(NS(=O)(=O)c2ccc(CN3C(=O)c4cccnc4C3=O)cc2)c1 | - | - | - | -
COc1ccc(C(=O)Nc2ccccc2C(=O)Nc2nc3ccccc3n2C)cc1 | - | - | - | 94
COc1ccc(Nc2nc(-c3sc(C)nc3C)cs2)cc1 | - | - | - | 42
COC(=O)c1nn(-c2nc(-c3ccco3)cc(C(F)(F)F)n2)cc1[N+](=O)[O-] | - | - | - | -
CCN(CC)C(=O)c1sc(NC(=O)c2cc(-c3ccc(Cl)c(Cl)c3)nc3ccccc23)c(C(=O)OC)c1C | - | - | - | -
Cc1cccc(-n2ncc3c(NCc4ccc(F)cc4)ncnc32)c1 | - | - | - | -
Cc1ccc(N=c2c([N+](=O)[O-])nn(-c3ccc4c(c3)OCCO4)n2O)c(Cl)c1 | - | - | - | 47
Cc1cc2nc(C3CCCCN3C(=O)CCc3c(C)noc3C)[nH]c2cc1C (stereo not given) | - | - | - | -
COc1cccc(NC(=O)c2cc(-c3cccs3)nc3ccccc23)c1 | - | - | - | -
